Source: PubChem
Mdm2 MdmX PPI: disrupts the human Mdm2-MdmX interaction; O15151+Q00987; SaOS-2 split-luciferase Mdm2/MdmX complementation, luminescence; inhibition, % at 8 µM; hit rate 3% among 330,000; AID 485346;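 active means inhibition of at least 50% at 8 µM in the primary screen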
Bfl-1 A1 inh: inhibitors of the anti-apoptotic protein A1, read as caspase activation; hit rate 0.066% among 330,000; caspase activation, % (concentration not given with the values); MEF A1-2A-BIM cells, Caspase-Glo 3/7 luminescence, 3 h; percent of clofoctol response, vehicle zero; AID 2462;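 active means over half of replicate activation scores above 10%, or exactly half above 10 with the replicate mean above 10; inconclusive means replicate mean below 10 yet half the replicates above 10; inactive means over half of replicates below 10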
CSC inhib: blocks cancer stem cells; cancer stem cell-like cells viability, luminescence; inhibition, % at 7.5 µM; hit rate 1.1% among 300,000; in the data active means inhibition above about 75%; inconclusive means no clear call, values can overlap the other calls; tested in HMLE shEcad cells
aSyn UTR inh: MLPCN primary screen, SNCA 5' untranslated region. alpha-synuclein 5'UTR reporter, inhibitor activity. inhibition, % (tested at 7.5 µM). hit rate 0.82% among 300,000; in the data active means inhibition above about 60%; inconclusive means no clear call, values can overlap the other calls;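 further: H4 neuroglioblastoma cells stably carrying SNCA 5'UTR luciferase fusion; 0% = DMSO wells and 100% = positive control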
Beta cell apopt: beta cell apoptosis inhibition. INS-1E cytokine-induced death, ATP luminescence, 48 h; percent of positive-control rescue, neutral wells zero. hit rate 0.8% among 300,000. protection from apoptosis, % (concentration not given with the values);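 active means Every replicate reaches about 75%, or at least half do and their mean reaches it too, limit read from the data; inconclusive means At least half of replicates reach the limit but their mean does not; inactive means Under half of replicates reach the limit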;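 further: 0% = cytokine-treated negative control wells and 100% = positive control rescue; higher means more ATP so stronger rescue from cytokine killing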
* = called active by the depositor; ? = inconclusive; · = not tested or not shown. Sampled rows, rich in hits. Any-hit rate of the full collection: about 4.1%.

SMILES | Mdm2 MdmX PPI | Bfl-1 A1 inh | CSC inhib | aSyn UTR inh | Beta cell apopt
CCC(=O)NCCc1nc2cc(NC(=O)c3ccco3)ccc2n1C | -2.7 | 0.1 | -0.3 | -72.7 | -0.3
Cc1ccc(C(=O)NNC(=O)C(NC(=O)c2cccc(C)c2)C(C)C)cc1 (stereo not drawn) | -11.8 | 0.6 | · | · | -14.1
NC(N)=NN=C1c2ccccc2-c2ccccc21 | -7.9 | -0.2 | -10.5 | -3.3 | 9.6
O=C(Nc1nccs1)c1ccc(COc2ccc(F)cc2)o1 | -56.5 | -0.4 | 25.7 | -97.1 | 1.2
O=C(N/N=C/c1ccc2cccc(OCc3ccccc3)c2n1)c1ccc(Br)cc1 | 21.4 | 0.5 | 11.1 | -5.7 | 8.1
O=C1/C(=C\c2cc([N+](=O)[O-])ccc2O)SC(=S)N1Cc1ccc(Cl)cc1 | · | 0.0 | 104.4* | 6.1 | 4.0
CCCc1cc(-c2[nH]ncc2-c2ccc3c(c2)OCCCO3)c(O)cc1O | 20.9 | -0.6 | 94.6* | -24.6 | -21.5
COc1ccc(-c2cn3cc(C)ccc3n2)cc1OC | -150.1 | -1.0 | -4.5 | -19.1 | -2.7
Cc1c(C(=O)N(C)Cc2nc3ccccc3c(=O)[nH]2)oc2ccccc12 | 41.1 | -0.1 | 45.7 | · | -1.8
Cc1ccccc1C(=O)Nc1cc(C(F)(F)F)ccc1-n1cncn1 | -4.1 | -0.8 | -6.4 | · | -2.1
CCOC(=O)C1=C(C)N2C(=C(C#N)[C@@H]1c1ccc(C(=O)OC)cc1)SC[C@@]2(O)C(C)(C)C | 21.7 | -0.2 | 82.0* | 12.7 | 24.6
NC(=O)CSc1nnc(-c2ccccn2)n1Cc1ccco1 | -5.3 | 1.5 | 12.9 | 13.6 | 3.1
COc1ccccc1N1CCN(C(=O)C(C)NC(=O)c2cccc([N+](=O)[O-])c2)CC1 (stereo not drawn) | 16.5 | -0.7 | · | 17.0 | -0.7
Cc1cccc(-c2nnc3n2N=C(c2ccccc2)CS3)c1 | 12.1 | 0.4 | 18.7 | 63.0* | 15.1
CC(C)CC(=O)NC(NC(=S)Nc1sc2c(c1C#N)CCCC2)C(Cl)(Cl)Cl (stereo not drawn) | 48.1 | 0.2 | 79.6* | -11.8 | 21.3
O=C(Nc1nc2ccccc2[nH]1)c1ccc(Cl)cc1 | -7.5 | -9.0 | 22.0 | 65.9* | 23.9
Cc1ccccc1C(=O)Nc1cccc(C(=O)N/N=C/c2cc(Cl)cc([N+](=O)[O-])c2O)c1 | 26.0 | -0.6 | 49.1 | 0.0 | 101.1*
C/C(=N\OCc1cccc(C(=O)O)c1)c1ccc(Cl)cc1 | 16.8 | -8.3 | 7.6 | 104.4* | 2.8
Cc1ccc(CN(C(=O)c2csnn2)C(C(=O)NC2CCCC2)c2ccccn2)cc1 (stereo not drawn) | 2.9 | -0.7 | -19.4 | 11.7 | 0.6
N#Cc1cnn2c1nc(N1CCCCC1)c1ccccc12 | 47.3 | 0.5 | 15.4 | 64.3* | -4.9
Cc1oc2cc3oc(=O)c(CCC(=O)NCc4ccccn4)c(C)c3cc2c1C | -3.4 | -1.0 | 5.7 | 3.9 | -4.2
c1ccc(CSc2nnnn2-c2ccc3c(c2)OCCO3)nc1 | 16.0 | -0.4 | 2.3 | -70.7 | 2.1
N#Cc1c(NC(=O)CSc2n[nH]c(Cc3ccccc3)n2)oc(-c2ccccc2)c1-c1ccccc1 | -4.8 | 0.6 | 101.8* | 6.1 | ·
COc1c(CC=C(C)C)cc(C2CC(=O)c3c(O)cc(O)cc3O2)cc1CC=C(C)C (stereo not drawn) | 20.7 | -0.8 | 100.2* | -33.6 | 108.1*
CC(C)c1ccccc1-n1c(SCc2cc(=O)oc3ccc4ccccc4c23)nnc1-c1cccnc1 | 31.8 | 0.6 | 75.8* | -22.8 | 10.1
SMILES | Mdm2 MdmX PPI | Bfl-1 A1 inh | CSC inhib | aSyn UTR inh | Beta cell apopt
Cc1nc2ccccc2cc1OCc1ccc(Cl)cc1 | -8.7 | · | · | -72.1 | 109.1*
Cc1nc2c(C)cccn2c(=O)c1NC(=O)c1ccc2c(c1)OCO2 | -13.2 | -0.2 | · | -18.3 | -2.1
CC1(C)CC(N2CCN(Cc3ccccc3)CC2)=CC(=[N+]2CCCCC2)C1 | 35.6 | -0.9 | -2.5 | -13.1 | 108.5*
CN(C)c1ccc(/C=C/c2nc3ccccc3c(=O)[nH]2)cc1 | -48.5 | -8.9 | 83.6* | 87.4* | 32.9
CCOC(=O)c1cnc(-n2nc(C)cc2C)nc1N(C)C | -12.1 | -1.8 | -5.7 | -42.0 | -0.6
Oc1ccc(Nc2nc(-c3ccc4ccccc4c3)cs2)cc1 | -87.8 | 0.0 | 134.1* | -210.0 | 84.4*
O=C(COc1ccc(S(=O)(=O)N2CCOCC2)cc1)Nc1ccc2c(c1)OCCO2 | 5.3 | 1.1 | -10.7 | 5.0 | 7.0
Cc1c(C(=O)N(Cc2ccccc2)C(C)C)oc2ccc(S(=O)(=O)N3CCOCC3)cc12 | 12.8 | -0.3 | 7.2 | 14.2 | 90.3*
CC(=O)Oc1ccc(-c2csc(Nc3cccc(C)n3)n2)cc1 | -142.6 | -1.4 | 79.1* | -250.1 | ·
CC(=O)Nc1cccc(-c2csc(N)n2)c1 | 6.3 | -0.1 | 13.1 | -10.7 | -3.4
CC(=O)Nc1ccc(NC(=O)C(C)Oc2ccccc2F)cc1 (stereo not drawn) | -0.7 | 0.2 | 3.8 | 1.4 | 1.2
Cc1ccc(NC(=O)c2cc(-c3ccccc3)nn2-c2ccccc2)cc1 | -1.6 | -0.9 | 87.9* | -97.6 | 2.3
CCOC(=O)/C(=N/Nc1ccccc1)c1csc(Nc2ccccc2)n1 | 44.4 | -0.7 | 107.3* | -11.2 | 16.2
O=C(CSCc1cccc(Cl)c1)Nc1ccccc1-c1ccccc1 | 28.5 | 0.3 | 75.4* | 7.0 | -3.8
CC1CCCN(S(=O)(=O)c2ccc3oc(=O)ccc3c2)C1 (stereo not drawn) | 9.6 | 0.1 | -7.7 | 2.9 | 0.8
Nc1nc(-c2ccccn2)nc(N)c1Cc1c(F)cccc1Cl | 43.0 | -0.2 | 4.8 | -6.0 | 96.1*
CCCc1nc2ccccc2c(=O)n1/N=C/c1ccccc1O | 4.8 | -1.2 | 17.0 | 23.1 | 96.8*
Cc1cc(NC(=O)CSc2nc3ccccc3c(=O)n2CCCC(=O)NCc2ccccc2)n[nH]1 | 1.3 | 0.5 | -4.0 | -8.1 | ·
CS(=O)(=O)N(CC(=O)Nc1cccc(F)c1)c1cccc([N+](=O)[O-])c1 | 1.8 | 0.2 | -11.0 | -10.1 | 23.0
COc1ccccc1C(=O)NCC(=O)OCC(=O)Nc1ccc2[nH]c(=O)[nH]c2c1 | 13.5 | 0.1 | -7.9 | 10.2 | 4.5
Fc1ccc(NC(=S)Nc2cc(-c3ccccc3)[nH]n2)cc1Cl | -7.9 | 0.6 | 87.6* | -26.8 | 1.1
Oc1ccc(-c2nc3ccc4ccccc4c3c3c2CCC3)cc1O | 8.2 | 0.1 | 108.6* | -151.2 | -2.7
COCCNC(=O)Cn1c(=O)n(CCCC(=O)NCc2ccc3c(c2)OCO3)c(=O)c2sccc21 | 26.7 | 0.6 | -0.6 | 9.6 | 1.2
Cc1ccccc1C(=O)N1CCC(C(=O)NN2C(=O)NC3(CCCCC3)C2=O)CC1 | 11.4 | 1.0 | -13.7 | · | -3.0
COc1ccc(Nc2c3c(nc4ccccc24)CCCC3)cc1OC | 25.1 | 0.4 | -3.3 | -21.5 | 10.8
N#Cc1ccsc1NC(=O)COC(=O)C1=NNC(=O)CC1 | -23.9 | 0.1 | · | · | 0.8
CC(NC(=O)Nc1ccc(Cl)cc1)c1ccccc1 (stereo not drawn) | 5.5 | -0.2 | -8.5 | 14.3 | -1.3
Cc1cccc(-c2cc3nc4c(c(NCc5ccco5)n3n2)CCCC4)c1 | -70.3 | -0.2 | 116.8* | -92.5 | 33.2
